NPC1 promoter act: qHTS Assay for NPC1 Promoter Activators; Potency, µM (titrated, usually from 9.22 µM), hits mostly activators; Huh7 NPC1 promoter luciferase reporter, 24 h; hit rate 2.4% among 320,000; further: nearly all actives have a fitted effect of over 60% in size
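Huh7 cells stably carrying NPC1 promoter–luciferase, plated in Opti-MEM with 10% FBS for 2 h, were exposed to compound in DMSO for 24 h at 37 °C; luciferase reagent was added for 10 min and luminescence read.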
FLuc counter: qHTS profiling assay for firefly luciferase inhibitor/activator using purifed enzyme and Km concentrations of substrates (counterscreen for miR-21 project). Luciferin 4-monooxygenase (Photinus pyralis), P08659. purified FLuc, Km substrates, luminescence inhibition. Potency, µM (top dose mostly 57.5 µM), usual class: inhibitors. hit rate 6.9% among 360,000; further: nearly all actives have a fitted effect of over 55% in size
Target sequence (P08659 whole entry, looked up): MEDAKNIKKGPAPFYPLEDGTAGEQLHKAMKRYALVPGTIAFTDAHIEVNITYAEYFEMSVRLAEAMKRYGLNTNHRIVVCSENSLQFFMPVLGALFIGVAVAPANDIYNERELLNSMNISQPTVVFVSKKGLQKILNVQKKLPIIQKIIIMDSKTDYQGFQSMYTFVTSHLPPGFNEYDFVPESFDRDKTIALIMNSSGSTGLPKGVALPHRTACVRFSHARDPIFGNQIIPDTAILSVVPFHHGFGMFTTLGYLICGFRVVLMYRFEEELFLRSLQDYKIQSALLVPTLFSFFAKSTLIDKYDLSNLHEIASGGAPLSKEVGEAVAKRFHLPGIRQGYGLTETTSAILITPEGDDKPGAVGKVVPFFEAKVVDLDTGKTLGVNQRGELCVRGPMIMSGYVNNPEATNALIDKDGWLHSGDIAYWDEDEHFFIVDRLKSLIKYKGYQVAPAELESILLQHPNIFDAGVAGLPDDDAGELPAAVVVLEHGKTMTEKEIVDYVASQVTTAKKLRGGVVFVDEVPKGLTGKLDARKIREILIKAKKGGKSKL
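Purified P. pyralis luciferase, 10 nM final, with Km-level 10 uM D-luciferin and 10 uM ATP in 50 mM Tris acetate pH 7.5, 10 mM Mg acetate, 0.01% Tween-20, 0.05% BSA; 6-point qHTS titration about 60 µM downward; luminescence read.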
ELG1 DNA repair: qHTS screen for small molecules that inhibit ELG1-dependent DNA repair in human embryonic kidney (HEK293T) cells expressing luciferase-tagged ELG1. HEK293T ELG1-luciferase reporter, luminescence, 16 h; DNA damage induced by 5-fluorouridine. Potency, µM (doses to about 46.1 µM), hits mostly inhibitors. hit rate 2.3% among 330,000. AID 504467, 2011; further: nearly all actives have a fitted effect of over 55% in size
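Quantitative HTS, concentration-response format. 2,000 cells/well co-treated with 5-fluorouridine and compound, 16 hr in 5% CO2 at 37 °C; ONE-Glo luminescence read after 30 min.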
SMN2 splice enh: qHTS Assay for Enhancers of SMN2 Splice Variant Expression. hit rate 2.8% among 210,000. AID 1458, 2008. Potency, µM (highest dose often 46.1 µM), hits mostly activators. HEK293 SMN2-luciferase splicing reporter, luminescence, 30-36 h; further: nearly all actives have a fitted effect of over 55% in size
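HEK293 cells carry an SMN2 minigene-luciferase reporter in which exon 7 inclusion puts luciferase in frame. Cells were seeded at 2000 cells/well, attached for 10-12 hours, then exposed to compounds for 30-36 hours at 37C before ONE-Glo luminescence.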
Rab9 promoter act: qHTS Assay for Rab9 Promoter Activators | AID 485297, 2010 | hit rate 2.8% among 320,000 | Huh7 Rab9 promoter-luciferase reporter, luminescence, 24 h | Potency, µM (titrated, usually from 9.22 µM), actives largely listed as activators; further: nearly all actives have a fitted effect of over 60% in size
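Huh7 reporter line, Rab9 promoter upstream of luciferase. Compound exposure 24 h at 37 °C in reduced-serum medium with 10% FBS. Read-out: luminescence.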
ELG1 genotoxic: qHTS screen for small molecules that induce genotoxicity in human embryonic kidney (HEK293T) cells expressing luciferase-tagged ELG1. HEK293T ELG1-luciferase reporter, luminescence, 16 h. Potency, µM (highest dose often 46 µM), usual class: activators. hit rate 1.3% among 330,000. AID 504466, 2011; further: nearly all actives have a fitted effect of over 60% in size
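ELG1-luciferase HEK293T cells, 2,000/well; compound pinned in; 16 hr, 37 °C, 5% CO2; ONE-Glo, 30 min RT; luminescence on CCD imager.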
Hits are given with their value; – = inactive; ? = inconclusive; · = no result given; ! = a repeat was not active; [ ] = dose if it differs, or a comment. A selection: hits, their analogues and other compounds. The true share with any hit is near 9.3%. The call rests on the fitted dose curve; in most records, active means well fitted curve in the direction sought with a large enough effect; inconclusive means small, poorly fitted or top-dose-only effect, or another doubt; inactive means no such curve, though single readings can be large; an effect the other way counts as inactive or inconclusive.

SMILES | NPC1 promoter act | FLuc counter | ELG1 DNA repair | SMN2 splice enh | Rab9 promoter act | ELG1 genotoxic
COc1ccc(-c2cc(C(F)F)n3ncc(C(=O)NCCCN4CCCC4=O)c3n2)cc1 | – | – | 6.5µM | – | – | –
O=C(c1ccccc1)c1cccc(NC(=O)c2ccco2)c1 | – | 26.9µM | ? | – | 3.98µM | ?
COc1ccc(CNC(=O)c2cc(Nc3ccc(OC)cc3OC)nc3ccccc23)cc1 | · | 7.57µM | · | – | · | ·
O=[N+]([O-])c1ccc(-c2ncc(-c3ccc(Br)cc3)o2)cc1 | ? | ? | ? | · | ? | –
CCC/C(=N\NC(=O)C1CCCC1)c1ccccc1 | – | – | – | · | – | –
COC(=O)Nc1ccc(S(=O)(=O)NC2CCCCC2)cc1 | – | – | – | · | – | –
CC(C)NC(=O)C1CCN(C2CCN(C(=O)c3cc4c(s3)CCCCC4)CC2)CC1 | – | – | – | – | – | –
CCCC(=O)Nc1c2c(nn1-c1ccc([N+](=O)[O-])cc1)CS(=O)(=O)C2 | – | – | – | · | – | –
Clc1ccc(-c2noc(CN3CCN(c4ccccc4)CC3)n2)cc1 | – | – | – | – | – | –
CCC(=O)Nc1sc2c(c1C#N)CCCCC2 | – | –[2.3 µM] | ? | ? | ? | –
O=C(NOCc1ccccc1)c1ccc([N+](=O)[O-])cc1 | ? | 3.79µM | ? | · | 1.26µM | ?
Nc1[nH]nc2ncc3cc4ccccc4nc3c12 | – | – | – | – | – | –
CC(=O)c1ccc(N2CCN(C(=O)/C=C/c3ccc(S(=O)(=O)NCc4ccco4)cc3)CC2)cc1 | – | – | 7.3µM | – | – | –
CC(=O)Nc1ccc2c(c1)nc(C)n2Cc1ccccc1 | – | – | – | · | – | –
CCc1ccc(NC(=O)C2CCCN(S(=O)(=O)c3cccc4nonc34)C2)cc1 (centres undefined) | · | – | · | – | · | ·
O=C(COC(=O)c1ccc[nH]c1=O)c1ccc(Cl)s1 | – | 15µM | – | – | – | –
O=C(COc1ccc(NC(=O)c2ccccc2)cc1)c1ccccc1 | ? | 2.1µM | – | · | – | –
C[C@H]1O[C@@H](n2cc(F)c(=O)[nH]c2=O)[C@H](O)[C@H]1O | – | · | · | · | – | ·
Cc1ccc(-c2nc3cc(C(C)C)ccc3o2)cc1NC(=O)c1cc2ccccc2o1 | · | 2.4µM | · | – | · | ·
O=C(Nc1nnc(-c2ccc3c(c2)CCCC3)o1)c1c(F)cccc1F | – | 15.1µM | ? | – | – | –
COC(=O)[C@@H]1CC[C@H](C)[C@@H](c2ccc(C)cc2)N1C(=O)c1ccc(/C=N/O[C@@H](C)c2cn([C@H](CO)Cc3ccccc3)nn2)cc1 | – | – | 15µM | – | – | –
CCN(CC)C(=O)COC(=O)c1cc(-c2ccc(OC)cc2)nc2ccccc12 | – | 7.6µM | ? | – | – | –
COc1cc(C(=O)NCC(c2ccc(F)cc2)N2CCOCC2)ccc1OCc1ccccc1Cl (centres undefined) | – | – | ? | · | – | –
O=C(c1cccs1)N1CCN(c2nc3ccccc3s2)CC1 | ? | – | – | · | – | –
CCOc1ccc(S(=O)(=O)c2c(C(=O)c3ccc(CC)cc3)cnc3ccc(C)cc23)cc1 | · | – | · | – | · | ·
SMILES | NPC1 promoter act | FLuc counter | ELG1 DNA repair | SMN2 splice enh | Rab9 promoter act | ELG1 genotoxic
O=C(Nc1cccc2nsnc12)c1cccs1 | ? | 13.5µM! | ? | – | 3.16µM! | ?
O=C(Nc1nccs1)c1ccc(-c2ccccc2Cl)o1 | 2.51µM | 2.39µM | ? | 11.2µM | 2.51µM | 4.11µM
Cc1nn2c(N)c(-c3ccccc3)cnc2c1-c1ccc(Cl)cc1 | 2.5µM | 5.4µM | ? | · | 3.5µM | ?
Cc1cccc(NC(=O)c2cn(-c3ccccc3)nc2-c2ccccc2)c1 | – | 13µM | – | – | – | –
Nc1c(C(=O)Nc2ccc(C(=O)O)cc2)sc2nc3c(cc12)CCCC3 | · | 0.19µM | · | ? | · | ·
CCC(C(=O)NCc1ccccc1OC)n1nc(C)n2c(cc3sccc32)c1=O (centres undefined) | · | – | · | – | · | ·

Assay outcomes: PubChem BioAssay, National Center for Advancing Translational Sciences (NCATS)
